Growth data for 12 compounds are collected here from PubChem BioAssay (NCI).

Molecules are shown by their SMILES. This is part of a sample that, as a whole, favours compounds with a hit. Of some 83,000 tested, about 20% had one in any assay.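 Activity criterion: percent growth below 10, measured after cells in 96-well plates were exposed to a single compound concentration for 48 hours.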 Unmarked numbers belong to inactive results. Active and inactive are the calls of the source.

The subject of the test is SW-620 colon. Nature of the test: NCI-60 one-dose screen, 48 h (100 = growth as untreated, 0 = no growth, -100 = all killed). The note with it: 10 µM unless noted.
Regarding `C=C1C(=O)O[C@H]2[C@H]1CC/C(COC(=O)NCc1cc[nH]c1)=C\CC[C@@]1(C)O[C@@H]21`, the growth is 21.6%. For `CSc1nc2sc3c(c2c(=O)n1-c1ccc([N+](=O)[O-])cc1)CCCCC3`, the growth is 95.4%. The value for `O=C(Nn1c2c(sc1=NCc1ccccc1)C(=O)c1ccccc1C2=O)c1cc2ccc1CCc1ccc(cc1)CC2` was 77.5%.

In the case of `O=C(CN1C(=O)CCC1=O)Nc1ncc(Cc2ccc(F)cc2)s1`, the growth was 102%.

As to `Cc1ccc(NC(=S)NNC(=S)NNc2ccccc2)cc1C`, the growth is 106%. The value for `CCN(CC)CCOc1ccc(C(=C(C)c2ccc(Cl)cc2)c2ccc(OCCN(CC)CC)cc2)cc1` was -75.6% (active); that for `COC(=O)[C@]1(C)CCC[C@]2(C)[C@H]3C[C@H]4C(C(C)C)=C[C@]3(CC[C@H]21)[C@H]1[C@@H]4[C@@H](OCCC#N)CC[C@@H]1OCCC#N` was 47.8%.

With `COc1ccc(-c2cc(-c3ccc(Cl)cc3)c(C#N)c(=O)n2CCCCC(=O)Nc2ccccc2N)cc1`, the growth was 71.8%. For `C=C1C(=O)O[C@H]2[C@H]1CC/C(COC(=O)NCc1ccc(Cn3c(=O)sn(CCI)c3=O)cc1)=C\CC[C@@]1(C)O[C@@H]21`, the growth was -2.89% (active).

Regarding `CC(=O)OC[C@]12CCC(C)(C)C[C@H]1[C@@]1(O)[C@H](O)C[C@@H]3[C@@]4(C)CCCNC(C)(C)[C@@H]4CC[C@@]3(C)[C@]1(C)CC2`, the growth is 109%. Regarding `Cc1cc(=O)[nH]c2c(C#N)cnn12`, the growth is 92.4%. `O=C(OCc1ccc2c(Cl)cc(Cl)c(O)c2n1)n1cncn1`: the growth is 24.7%.
